Screens: PubChem, National Center for Advancing Translational Sciences (NCATS)
Shown are actives, neighbours in structure and some others; about 19% of the full set was active somewhere.
LASV entry inh: blocks Lassa virus binding to or entry into cells; AID 540256; hit rate 1.2% among 300,000; Lassa virus pseudotype entry inhibition, cell reporter; Potency, µM (highest dose often 37.9 µM), for the others: top-dose activity change, negative = inhibition, usual class: inhibitors; calls by dose curve; tested in HEK293 cells; note: potency is the fitted concentration of half-maximal effect; % is set by controls: 0 for no effect and ±100 for the full control effect; nearly all actives have a fitted effect of over 50% in size
Marburg entry inh: inhibitors of Marburg virus binding or cell entry; Marburg virus pseudotyped entry inhibition, cell reporter; Potency, µM (titrated, usually from 37.8 µM), for the others: top-dose activity change, negative = inhibition, hits mostly inhibitors; hit rate 1.8% among 300,000; AID 540276; calls by dose curve; tested in HEK293 cells; note: potency is the fitted concentration of half-maximal effect; % is set by controls: 0 for no effect and ±100 for the full control effect
Cycloheximide cs: affects cycloheximide protein synthesis inhibition readout, counter-screen | cell reporter, cycloheximide protein synthesis inhibition counterscreen | max response, % | hit rate 12% among 300,000 | AID 2314; in the data active = max response mostly above about 13%, no sharp cut-off; inactive = mostly below about 14%; note: read at 38.3 µM for the half of the compounds with a filed dose; 0% is about no effect
Pf growth 96h: P. falciparum growth inhibition at 96 hours. P. falciparum luciferase reporter growth, 96 h. Potency, µM (titrated, usually from 28.7 µM), for inactives: at the highest dose activity change, negative = inhibition, most hits filed as inhibitors. hit rate 6.9% among 320,000; note: potency is the fitted concentration of half-maximal effect; % is set by controls: 0 for no effect and ±100 for the full control effect
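Erythrocytes infected with luciferase-expressing P. falciparum were dispensed at 2% hematocrit and 0.05% parasitemia (final), then incubated with compounds 96 hours at 37 C in 5% CO2. Luminescence after detection reagent addition reported growth.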
Shiga inhibitor: blocks Shiga toxin action in Vero cells | inhibition, % at 38.7 µM | hit rate 9.2% among 290,000 | Vero cells, Shiga toxin protein synthesis inhibition reporter; in the data active = inhibition mostly above about 28%, no sharp cut-off; inactive = mostly below about 43%; note: 0% is about no effect
Pf growth 48h: inhibits P. falciparum growth in the first generation, 48 h; P. falciparum luciferase growth in erythrocytes, 48 h; Potency, µM (titrated, usually from 28.7 µM), inactives show top-dose activity change, negative = inhibition, most hits filed as inhibitors; hit rate 5.9% among 310,000; note: potency is the fitted concentration of half-maximal effect; % is set by controls: 0 for no effect and ±100 for the full control effect
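A one-generation exposure of luciferase-tagged malaria parasites in RPMI 1640/Albumax erythrocyte culture, 37 C and 5% CO2. Inhibition is inferred from decreased luminescence after adding detection reagent.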
* marks the source's active call; other numbers are inactive results; ? = inconclusive; . = not tested or not shown; ! = a repeat was not active; [ ] = remark or other dose. Unless noted, calls come from the whole dose curve; as a rule, active = well fitted inhibition curve with a large enough effect; inconclusive = small, poorly fitted or top-dose-only effect, or another doubt; inactive = no such curve, though single readings can be large or run the other way.

SMILES	LASV entry inh	Marburg entry inh	Cycloheximide cs	Pf growth 96h	Shiga inhibitor	Pf growth 48h
Cc1ccc(S(=O)(=O)N2CCCc3cc(NC(=O)c4ccc(C(C)(C)C)cc4)ccc32)cc1	3.5%[46.1 µM]	.	.	.	.	.
CS(=O)(=O)c1ccc2nc(NC(=O)c3ccccc3Br)sc2c1	.	.	37.3*	168.3%	70.2*	102.0%
Cc1c(Cl)cccc1NC(=O)CN1C(=O)COc2ccc(S(=O)(=O)Nc3ccccc3)cc21	-9.2%[46.1 µM]	.	.	.	.	.
Cc1ccc(C(=O)NCCc2ccccc2)cc1N1CCCC1=O	.	.	13.0	?	26.2	32.6%
C#CCOCCOCCOCCNc1nc(N2CCN(C(=O)CCCCCCCCCCNC(=O)[C@@H](CCSC)n3cc(CCO)nn3)CC2)nc(N2CCN(C(=O)CCCCCCCCCCNC(=O)[C@H]([C@@H](C)CC)n3cc(CCCCCN)nn3)CC2)n1	.	.	.	2.08µM*	.	1.65µM*
COc1ccc(NC(=O)Nc2cccc(-c3cn4cccnc4n3)c2)cc1	0.9%[46.1 µM]	?	.	.	.	.
COc1ccc(C)cc1CN(C)c1ccc(S(=O)(=O)N2CCN(C)CC2)cn1	4.9%	-9.4%[46.1 µM]	.	?	.	10.4µM*
CN(C)S(=O)(=O)N1CCC(Oc2cccc(C(=O)NC3CCOC3)c2)CC1 (centres undefined)	1.0%	-8.0%	14.6*	15.1%	23.3	23.2%
CN(c1ccccc1C(=O)Nc1cccc(Br)c1)S(=O)(=O)c1ccccc1	.	.	-2.2	207.8%	-1.1	-6.0%
Cc1ccc(C(=O)N2CCN(S(=O)(=O)c3ccc(C)cc3)CC2)cc1	-17.8%[46.1 µM]	-7.4%[46.1 µM]	-0.6	13.1µM*	-7.8	-17.2%
CCOc1cc2[nH]c(=S)n(Cc3ccc(C(=O)NCCN(CC)CC)cc3)c(=O)c2cc1OCC	9.8%[46.1 µM]	10µM*	-0.7	-22.1%	-14.6	2.62µM*
O=C(Nc1ccc(F)cc1)Nc1cccnc1	?	6.6%[46.1 µM]	-3.2	31.5%	22.7	19.9%
O=C(O)CCc1nc(-c2cccs2)no1	11.3%	19.6%	-2.2	?	-17.0	18.4%
CCOC(=O)Nc1sc2c(c1C#N)CCCC2	20.3%	?	30.6*	123.7%	73.9*	.
Cc1ccc(NC(=O)c2ccc3snnc3c2)cc1C	?	3.2%[46.1 µM]	37.1*	?	74.2*	104.6%
COc1ccc(CCNC(=S)NC(=O)c2cccc(Cl)c2)cc1OC	-0.8%[46.1 µM]	-5.9%[46.1 µM]	-0.7	?	3.5	?
O=C(NCc1ccc2[nH]c3c(c2c1)CCCC3)c1ccc(S(=O)(=O)N2CCCCC2)cc1	-17.8%	-20.8%	-1.7	10.4µM*	-8.6	?
CC(=O)Nc1cc(=O)c2cccnc2[nH]1	23.4%[46.1 µM]	1.5%[46.1 µM]	.	.	.	.
Cc1ccc(-c2csc(N3CCN(c4cc5c(cc4Cl)nc(-c4ccncc4)n5CCN4CCCCC4)CC3)n2)cc1	.	-0.9%	-2.9	3.29µM*	-2.1	?
CC1S/C(=N/N=C/c2ccco2)N(Cc2ccccc2)C1=O (centres undefined)	.	.	34.9*	-9.8%	99.5*	-12.8%
CCc1sc(C(=O)Nc2ncccc2O)cc1C	?	6.31µM*	36.4*	122.8%	45.6*	117.5%
CCOc1ccc(OCc2ccc(C(=O)N3CCc4ccccc4C3)o2)cc1	?	4.4%	18.2	0.0%	29.4	6.5%
COc1cc(C2c3c(oc4ccccc4c3=O)C(=O)N2Cc2ccco2)ccc1O (centres undefined)	-22.4%	?	-1.4	-17.0%	-0.8	?
CN1C(=S)N(c2cccnc2)C(=O)/C1=C\c1ccc(N(C)C)cc1	8.9%[46.1 µM]	?	1.7	?	-6.3	-1.7%
Brc1ccc(OCCCOc2cccc3cccnc23)cc1	20.1%[46.1 µM]	18.5%[46.1 µM]	11.7	-1.1%	.	27.7%
SMILES	LASV entry inh	Marburg entry inh	Cycloheximide cs	Pf growth 96h	Shiga inhibitor	Pf growth 48h
O=C(CSc1ncccn1)N/N=C/c1ccc(OC2CSC2)cc1	.	.	12.3	1.7%	23.9	38.5%
NC(Cc1ccc(N(CCCl)CCCl)cc1)C(=O)O (centres undefined)	2.91µM*	5.8µM*	.	.	.	.
Cc1cccc2cc3c(nc12)-c1ccccc1C3=O	.	.	17.3*	0.0%	42.6*	-15.9%[0.00184 µM]
Nc1ncnc(N2CCOCC2)c1N	5.9%	2.0%	-1.2	2.9%	-7.8	7.3%
CCc1ccc(NC(=O)C2C3C=CC(C4CC34)C2C(=O)O)cc1 (centres undefined)	-18.3%	3.1%	13.9*	69.8%	19.1	56.0%
CC(=O)N1CC(=O)N=C1SCC(=O)Nc1nc(-c2ccccc2)c(-c2ccccc2)s1	?	-33.0%	6.7	?	19.5	14.7µM*
CCCc1cc(=O)oc2cc(OCC(=O)NCCCn3ccnc3)ccc12	?	11.9%[46.1 µM]	-3.6	32.9%	-4.6	-16.9%
CO/N=C/CC(=O)c1ccc([N+](=O)[O-])c(CS(=O)(=O)c2ccc(Cl)cc2)c1	.	.	2.1	?	2.1	14.7µM*
COc1cc2[nH]c(=S)n(Cc3ccc(C)cc3)c(=O)c2cc1OC	-29.8%[46.1 µM]	?	-0.9	10.4µM*	-7.6	-25.4%
CC1CCC(C(C)C)C(OC(=O)Cn2c(-c3ccc(F)cc3)[n+](C)c3ccccc32)C1 (centres undefined)	?	?	-1.5	?	-6.9	0.828µM*
Cc1ccc(OCC(=O)NC(=S)Nc2ccccn2)c(Br)c1	?	?	28.4*	195.4%	83.5*	132.5%
CCn1c(SCC(=O)Nc2nccs2)nnc1-c1ccc(S(=O)(=O)N2CCCCCC2)cc1	?	?	-7.0	-6.7%	-21.5	.
S=C(Nc1ccccc1)N1CCCCCCC1	12.3%	30.4%[46.1 µM]	-2.4	?	-10.4	-4.5%
Cc1ccc(NC(=O)NCC(c2ccccc2)N(C)C)cc1 (centres undefined)	23.3%[46.1 µM]	10.4%[46.1 µM]	35.1*	10.1%	67.9*	.
CC(Nc1ccc(Br)cc1)C(=O)N/N=C/c1ccccc1OCc1ccccc1 (centres undefined)	-10.0%	?	-5.2	-3.1%	-6.4	.
COc1cc(/C=C(\CC(=O)O)c2nc3ccccc3s2)cc(OC)c1O	1.0%	7.5%	17.5	53.3%	13.4	-0.1%
COc1cc(C2C(C#N)=C(N)N(c3sc4c(c3C#N)CCCC4)C3=C2C(=O)CC(C)(C)C3)cc(OC)c1OC (centres undefined)	?	?	-0.1	11.7µM*	-15.6	?
CCOC(=O)CC1(CC(=O)OCC)NC(=O)c2c(C)sc(C(=O)OCC)c2N1	-3.5%	-4.4%	-3.0	3.7µM*	-1.5	-4.7%
CCc1ccc(S(=O)(=O)NCc2cn3ccsc3n2)s1	15.4%	0.7%	-1.9	14.3%	-10.6	8.2%
O=C1CC(=O)Nc2cc(S(=O)(=O)Nc3ccc(Cl)c(C(F)(F)F)c3)ccc2N1	.	.	2.1	20.6%	2.2	-16.1%
CCC(C)OC(=O)C[N+](C)(C)CCOC1CC2CCC1(C)C2(C)C (centres undefined)	?	?	8.6	36.2%	8.0	0.928µM*
CCOc1ccc(CCNC(=O)COC(=O)c2cccc(S(=O)(=O)N3CCCCC3)c2)cc1OCC	-9.7%	-24.9%	.	-24.4%	.	-9.9%
CCN(CC)CCCNC(=O)C1c2ccccc2Oc2ccccc21	1.4%	-0.3%	-3.4	-2.7%[5.75 µM]	0.8	-1.4%
CCOC(=O)CC(NC(=O)C(Cc1ccc(N(CCCl)CCCl)cc1)NC(C)=O)C(=O)OCC (centres undefined)	?	?	-1.9	10.6%	2.2	9.28µM*
Cc1ccc(OCc2ccc(C(=O)N3CCCC3)o2)cc1C	-24.7%[46.1 µM]	?	34.3*	-4.4%	75.8*	?
Cc1ccccc1OCC(=O)Nc1nnc(-c2ccco2)s1	19.9%	-24.9%	1.3	49.0%	-5.1	8.0%
CN(C)c1ccc(N=Cc2cccn2C)cc1	6.31µM*	?	85.4*	?	107.4*	3.4%
O=C(Nc1ccc2oc(-c3ccccc3F)nc2c1)c1ccc([N+](=O)[O-])o1	.	.	-0.1	34.6%	23.7	?
